FMDV inh – foot and mouth disease virus antiviral activity; hit rate 1.2% among 410,000; Potency, µM (series often up to 57.9 µM), inactives show top-dose activity change, negative = inhibition, actives largely listed as inhibitors; FMDV antiviral cell-based qHTS; calls by dose curve; tested in HEK293T cells; note: read-out not given here; potency is the fitted concentration of half-maximal effect; nearly all actives have a fitted effect of over 45% in size
HCMV inh – human cytomegalovirus inhibition | HFF cells, HCMV-luciferase reporter, 72 h; stronger effect = lower value | activity change, negative = inhibition, % at 57.5 µM | hit rate 4.5% among 410,000; in the data active = activity change below about -60%; inconclusive = no clear call, values can overlap the other calls; inactive = above about -39%
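HFF cells seeded 16 h at 37C, treated with compounds, infected with luciferase-reporter HCMV at MOI 1 PFU/cell; luciferase read at 72 h post infection, normalized to buffer-only and Salinomycin controls.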
LASV entry inh – inhibitors of Lassa virus binding or cell entry | Lassa virus pseudotype entry inhibition, cell reporter | Potency, µM (doses to about 37.9 µM), inactives show top-dose activity change, negative = inhibition, usual class: inhibitors | hit rate 1.2% among 300,000; calls by dose curve; tested in HEK293 cells; note: potency is the fitted concentration of half-maximal effect; nearly all actives have a fitted effect of over 50% in size
HCV inh – HCV inhibition; hit rate 3.4% among 340,000; AID 651820; Huh7.5.1 HCVcc-Cre infection, luciferase reporter, 44 h; Potency, µM (series often up to 41.8 µM), without a hit: at the highest dose activity change, negative = inhibition, most hits filed as inhibitors; active = well fitted inhibition curve with a large enough effect; inconclusive = small, poorly fitted or top-dose-only effect, or another doubt; inactive = no such curve, though single readings can be large or run the other way; note: potency is the fitted concentration of half-maximal effect
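Antiviral activity was scored by luciferase reporter output from cells infected with HCVcc-Cre (~0.5 moi) in presence of compound, 44 h infection period, cells seeded 1,000/well 4 h prior.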
Marburg entry inh – inhibitors of Marburg virus binding or cell entry; Marburg virus pseudotyped entry inhibition, cell reporter; Potency, µM (titrated, usually from 37.8 µM), inactives show top-dose activity change, negative = inhibition, actives largely listed as inhibitors; hit rate 1.8% among 300,000; AID 540276; calls by dose curve; tested in HEK293 cells; note: potency is the fitted concentration of half-maximal effect
* = called active by the depositor; ? = inconclusive; . = no result given; ! = not active in a repeat; [ ] = remark or other dose. The list is not random: actives were taken first. Their share in the collection is about 7.9%. % is set by controls: 0 for no effect and ±100 for the full control effect.

SMILES | FMDV inh | HCMV inh | LASV entry inh | HCV inh | Marburg entry inh
COc1ccc(S(=O)(=O)Nc2ccccc2OC)cc1NC(=O)CC1CC2CCC1C2 (stereo not drawn) | -10% | ? | ? | 6.3µM* | ?
C#CCN(C[C@@H]1[C@@H](OC(=O)Nc2cccs2)[C@@H](OC(=O)Nc2cccs2)Cn2c(=O)ccc(=O)n21)S(=O)(=O)c1ccc(C)cc1 | ? | -103* | . | . | .
O=C1C=CC(=O)C(CNc2ccc(C(=O)OCc3ccccc3)cc2)=C1 | 0% | -23 | 11µM* | 10µM* | ?
CCO[C@H]1c2c(ccc3ccc(=O)oc23)OC(C)(C)[C@H]1O | 1% | 13 | . | 40% | .
O=[N+]([O-])c1ccc(NS(=O)(=O)c2ccc(Cl)c(Cl)c2)cc1 | 10% | -64* | . | . | .
COC1=C(C)C(=O)C2=C(C1=O)C(CO)N1C(C#N)C3CC4C(C1C2N1CCOC41)N3C (stereo not drawn) | ? | -99* | ? | . | ?
COc1ccccc1N1CCN(C(=O)c2cccc(S(=O)(=O)N3c4ccccc4CC3C)c2)CC1 (stereo not drawn) | -26% | -35 | ? | 10µM* | ?
COc1ccc2cc(C(=O)/C=C/c3cc(OC)c(OC)c(OC)c3)ccc2c1 | -10% | -15 | -30%[46.1 µM] | ? | ?
Cc1cc(N2CCN(c3ccc(F)cc3)CC2)nc(-c2ccccc2)n1 | -24% | ? | -20% | 10µM* | 0%
Cn1nc(C(F)(F)F)c(C#N)c1N1CCN(c2ccc(F)cc2)CC1 | ? | -73* | -9% | ? | -17%
Cc1cc(C(=O)Nc2cccc(C)c2C)n(-c2ccccc2)n1 | 31% | -88* | ? | 5% | 15%[46.1 µM]
CCOC(=O)CN1C(=O)N[C@@H](c2ccccc2)[C@H](C(C)=O)[C@H]1C | -1% | -103* | . | 17% | 2%[14.2 µM]
c1cnc2c(c1)ccc1ncccc12 | 1% | 0 | . | 8% | .
CCc1ccc(NC(=O)N(Cc2cn(CC)c3ccccc23)C2CCCCC2)cc1 | 60% | -104* | ? | . | ?
CCC(C)C1=CC(=Nc2c(C)n(C)n(-c3ccccc3)c2=O)C=C(C(C)CC)C1=O (stereo not drawn) | -7% | -31 | 20%[46.1 µM] | ? | ?
Cc1cccc(C(=O)NC(=S)NNC(=O)c2cccs2)c1 | -12% | ? | 9% | 1% | 1%
Cc1ccc2nc(SCC(=O)NCc3ccc(F)cc3)[nH]c2c1 | -27% | -65* | . | -4% | .
CCc1ccc(NC(=O)C2CCCN(S(=O)(=O)c3ccc(F)cc3)C2)cc1 (stereo not drawn) | ? | 7 | ? | . | -28%[46.1 µM]
O=C(Nc1ccc2[nH]ccc2c1)c1ccc(F)cc1 | -56% | 117 | . | -10% | .
Cc1cccc(NC(=O)C2CCN(S(=O)(=O)c3cccc4nsnc34)CC2)n1 | ? | -4 | ? | 2% | -20%
CCN(CC)CCNC(=O)c1cnn(-c2ncc3c(n2)-c2ccc(OC)cc2CC3)c1C | -18% | . | . | . | .
O=[N+]([O-])c1c(Nc2ccccc2O)cc(Cl)c2nonc12 | 10µM* | -97* | ? | 11µM* | ?
O=C(Cn1cnc2cc([N+](=O)[O-])ccc2c1=O)Nc1cccc(S(=O)(=O)N2CCCCC2)c1 | ? | ? | . | 5.6µM* | .
Brc1cc(Br)c2ncnc(N3CCCCC3)c2c1 | ? | -104* | -25% | ? | -20%
COc1ccccc1S(=O)(=O)Cc1ccc(C(=O)N2CCN(c3cccc(Cl)c3)CC2)o1 | 18µM* | -67* | ? | 13µM* | -30%
SMILES | FMDV inh | HCMV inh | LASV entry inh | HCV inh | Marburg entry inh
COc1ccc(-c2cn3cccnc3n2)cc1NC(=O)c1c(F)cccc1F | 16% | -28 | ? | . | .
COc1ccccc1CN1CCN(C2CCN(C(=O)Nc3ccccc3)CC2)C(=O)C1=O | -14% | 12 | 18%[46.1 µM] | . | .
COc1ccc(N2CCN(c3cc(C)c4ccc(C)cc4n3)CC2)cc1 | ? | -64* | ? | -15% | ?
CNC(=O)c1cc2n(n1)CCCN(Cc1ccc(F)cc1)C2=O | -25% | -12 | 3%[46.1 µM] | . | .
COc1ccc(CN(CCC(c2ccc3c(c2)OCO3)c2ccccc2OC)C(C)=O)cc1 (stereo not drawn) | ? | -10 | ? | . | .
COc1cccc2c(SCC(=O)N/N=C/c3ccc(O)cc3O)cc(C)nc12 | ? | 59 | ? | ? | ?
O=C(Nc1ccc(F)c(Cl)c1)C1CCN(c2ncccn2)CC1 | -7% | -15 | 3%[46.1 µM] | . | 2%[46.1 µM]
COc1ccc(NC(=O)NC23CC4CC(CC(C4)C2)C3)cc1OC | -10% | -19 | 3% | -20% | 14%
CC(C(=O)c1ccc(-c2ccccc2)cc1)[n+]1cccc(NC(=O)c2ccccc2)c1 (stereo not drawn) | 0% | -99* | -6%[46.1 µM] | -26% | 0%[46.1 µM]
Cc1ccc(Sc2c(C=O)c3ccccc3n2C)cc1 | ? | -91* | ? | 11µM* | ?
CCc1nn(CC(=O)NCCc2ccc(OC)cc2OC)c(=O)c2cc3c(OC)cccc3n12 | 0% | -5 | . | . | 23%[46.1 µM]
COc1ccc(-n2cccc2/C=C/[N+](=O)[O-])cc1 | 28µM* | -102* | ? | ? | ?
CCOC(=O)c1cnc(SCc2nc(N)nc(Nc3ccccc3)n2)nc1N | ? | -82* | 0% | ? | -14%
CC(=O)c1ccc(N2CCC(c3cc(-c4ccc(Cl)cc4Cl)n[nH]3)CC2)c([N+](=O)[O-])c1 | 20µM* | -60* | ? | 11µM* | ?
COC(=O)c1sccc1NC(=O)c1c(-c2ccccc2)noc1C | ? | 6 | 12% | -28% | ?
O=C(NC1(C(F)(F)F)C(=O)Nc2c1c(=O)[nH]c(=O)n2-c1ccccc1)c1ccccc1Cl (stereo not drawn) | -4% | 6 | 8%[46.1 µM] | . | .
CCCCNC(=O)c1cc(-c2cccnc2)nc2ccc(S(=O)(=O)NCCCC)cc12 | 92% | ? | -14%[46.1 µM] | . | .
Cc1cc(NC(=O)C2CCN(S(=O)(=O)c3c(C)noc3C)CC2)ccc1Br | ? | -61*! | 4%[46.1 µM] | -9% | 18%[46.1 µM]
COc1cccc(OCCCOc2ccc([N+](=O)[O-])cc2Cl)c1 | -4% | 1 | 14% | -2% | 1%
COc1ccc(-c2noc(N3CCC(C(=O)N(C)c4ccccc4C)CC3)n2)cc1 | 6% | ? | . | 11µM* | .
COc1ccc(C)cc1NC(=O)Nc1cccc(-c2noc(C)n2)c1 | -29% | -38 | 13%[46.1 µM] | . | .
CCCCOc1ccc(NC(=O)c2cc(F)c(F)cc2Cl)cc1 | 6% | -36 | 17% | ? | ?
Cc1cc(Oc2ccc(-c3ccccc3)cc2)n2ncnc2n1 | 40µM* | 81 | 13% | 18% | 21%
Cn1c(C(C(=O)NCC2CCCO2)N(CCc2ccccc2)C(=O)Cn2nnc3ccccc32)nc2ccccc21 (stereo not drawn) | 9% | -65* | ? | 11% | 16%
Cc1cc(C(=O)NCCc2ccc(Cl)cc2)c2ccccc2n1 | ? | 3 | -13% | -3% | ?
O=C(NNC(=S)Nc1ccc(Cl)cc1Cl)c1cccnc1 | 72% | -64* | . | 6% | .
Cc1ccc(S(=O)(=O)Cc2ccc(C(=O)N3CCCC3)o2)cc1 | -3% | -35 | . | -9% | .

Compound activity (PubChem BioAssay)
